For assay [1], the target named is Cell division control protein 42 homolog (Homo sapiens) (UniProt P60953). The assay is described as follows: inhibition of fluorescent GTP binding to constitutively active Cdc42 – biochemical, multiplex bead flow cytometry, Bodipy-FL-GTP, dose response (AID 1333;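 active = fitted half-maximal concentration within the tested dose range, moderate curve steepness, a statistically real signal drop, and little compound fluorescence or tag-binding interference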). For orientation: In flow cytometry, cells or beads pass a laser one at a time.
For assay [2] the target is unchanged. The assay is described as follows: inhibition of fluorescent GTP binding to wildtype Cdc42 – biochemical, multiplex bead flow cytometry, Bodipy-FL-GTP, dose response (AID 1334;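 active = fitted half-maximal concentration within the tested range, moderate curve steepness, significant signal drop, and little compound fluorescence or bead-linkage interference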). Particulars: bead-based flow cytometry, Bodipy-FL-GTP binding to GST-Cdc42; at 100 µM (top of the series) unless noted.
In assay [3] the target is GTPase HRas (Homo sapiens) (UniProt P01112). Put plainly: Ras wt fluorescent GTP loading blockade – biochemical, wildtype, multiplex bead flow cytometry, dose response (AID 1335;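 active = fitted half-maximal concentration within 10 nM to 100 µM, steepness 0.5 to 2, significant signal drop, low assay interference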). To be noted: bead-based flow cytometry, Bodipy-GTP binding to GST-Ras; at 100 µM (top of the series) unless noted.
Assay [4] has as its system Ras-related protein Rab-7a (dog), GTP binding. The assay is described as follows: blockers of fluorescent GTP binding to Rab7 – biochemical, wildtype, multiplex bead flow cytometry, dose response (AID 1336).
For assay [5], the target named is Ras-related C3 botulinum toxin substrate 1 (Homo sapiens) (UniProt P63000). Put plainly: inhibition of wildtype Rac1 nucleotide loading – biochemical, multiplex bead flow cytometry, dose response (AID 1340;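 active = dose curve with midpoint inside tested range, moderate steepness, plateau gap beyond fit error, low compound glow and bead-link interference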). To be noted: GST-Rac1 beads, Bodipy-FL-GTP binding; at 100 µM (top of the series) unless noted.
Assay [6] deals with GTPase HRas (Homo sapiens) (UniProt P01112). The assay is described as follows: blockade of GTP loading onto mutant Ras – biochemical, activated mutant, multiplex bead flow cytometry, dose response (AID 1341;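 active = dose-response curve with midpoint inside the tested range, moderate steepness, significant amplitude and little compound fluorescence or bead-attachment interference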;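 note: GST-tagged constitutively activated Ras mutant immobilized on beads and multiplexed with other GTPases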).
Assay [7] is described as follows: hit retest on RPL19A-GFP reporter strain – cell-based, S. cerevisiae, flow cytometry, cherry picks, mother/daughter gates, confirmation (AID 2270;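 active = GFP response below 50% of the DMSO control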). Particulars: 3 h, at 10 µM, stronger effect = lower value, 100 = same GFP as DMSO wells.
Assay [8] in a line: yeast TOR pathway reporter LAP4-GFP change – cell-based, cherry picks, flow cytometry, mother/daughter gates, confirmation (AID 2271;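 active = GFP response above 150% of the DMSO control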;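 note: ratio of sample to DMSO plate mean so 100% equals DMSO level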). Particulars: S. cerevisiae LAP4-GFP strain, 3 h, at 10 µM, stronger effect = higher value, 100 means same as DMSO control.
Assay [9] can be described thus: TOR pathway reporter MEP2-GFP, retest of hits – S. cerevisiae, flow cytometry GFP, cherry picks, confirmation (AID 2272;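 active = GFP response above 150% of the DMSO control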;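 note: ratio of well signal to plate DMSO mean so 100% equals DMSO level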). Particulars: S. cerevisiae MEP2-GFP strain, 3 h, at 10 µM, stronger effect = higher value.
Assay [10] in a line: yeast AGP1-GFP fluorescence change, single-dose – cell-based, flow cytometry, S. cerevisiae, cherry picks, confirmation (AID 2273;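 active = GFP response above 150% of the DMSO level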;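 note: median GFP channel fluorescence over the whole cell population gate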). To be noted: S. cerevisiae AGP1-GFP strain, 3 h, at 10 µM.
Assay [11] in a line: TOR pathway CIT2 reporter hit retest – S. cerevisiae, GFP fusion, cherry picks, mother/daughter gates, confirmation (AID 2274;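 active = GFP response above 150% of the DMSO level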). To be noted: S. cerevisiae CIT2-GFP strain, flow cytometry, 3 h, at 10 µM, stronger effect = higher value.
Assay [12] in a line: rapamycin-like changes in RPL19A-GFP expression – cell-based, S. cerevisiae, multiplex flow cytometry, primary screen (AID 1862; in the data active = percent of DMSO control GFP below about 86%;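 note: lower values mimic rapamycin by blocking the RPL19A rise seen in DMSO cells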). Particulars: S. cerevisiae RPL19A-GFP strain, flow cytometry fluorescence, 3 h; at 10 µM; stronger effect = lower value.
Assay [13] is described as follows: TOR pathway GLN3 branch reporter MEP2-GFP changes – S. cerevisiae, multiplex flow cytometry, primary screen (AID 1867;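 active = GFP response, as percent of the DMSO control, above the screen-wide mean plus 3 SD, about 139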;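 note: median GFP channel fluorescence of barcode-gated MEP2-GFP cells measured by flow cytometry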). To be noted: S. cerevisiae MEP2-GFP strain, 3 h, at 10 µM, stronger effect = higher value, 100% means same as DMSO wells.
Assay [14] can be described thus: TOR pathway RTG branch CIT2 reporter changes – S. cerevisiae, GFP fusion, multiplex flow cytometry, primary screen (AID 1870;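 active = percent response above a set limit, the screen-wide mean plus 3 SD, cut at about 130% in these data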;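 note: barcoded CIT2-GFP strain pooled with four other GFP strains with rapamycin as positive control; median GFP fluorescence per well over plate mean of DMSO wells so 100% = DMSO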). To be noted: S. cerevisiae CIT2-GFP expression, 3 h, at 10 µM, stronger effect = higher value.
Assay [15] can be described thus: TOR pathway LAP4-GFP level changes – S. cerevisiae, multiplex flow cytometry, primary screen (AID 1873;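 active = GFP signal, as percent of the solvent control, above the screen mean plus 3 SD, about 149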). To be noted: S. cerevisiae LAP4-GFP expression, 3 h, at 10 µM, stronger effect = higher value.
Assay [16] is described as follows: yeast AGP1-GFP level changes, GLN3 branch – cell-based, multiplex flow cytometry, S. cerevisiae, primary screen (AID 1887;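 active = GFP signal above the screen-wide mean plus 3 SD, that is over about 124.5% of the solvent control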;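 note: AGP1-GFP fusion strain of S. cerevisiae within a five-strain barcoded multiplex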). To be noted: 3 h, at 10 µM, stronger effect = higher value.
Assay [17] is described as follows: reduced mouse 2C T cell binding to pMHC/ICAM-1 vesicles – MLPCN validation set, flow cytometry, LFA-1/ICAM-1 modulator project, pilot screen (AID 2523;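 active = response below a set limit, under 55% cells CD8-positive and vesicle-bound, and CD8 cells' 90th-percentile brightness under 279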;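 for vesicle binding response: mean PE anti-B7-1 fluorescence of CD8+ cells relative to row control; 100% = QL9-loaded vesicles with DMSO vehicle in the same plate row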). Particulars: 2C mouse CD8+ T cells, at 7 µM, stronger effect = lower value; double positive events: measured here: CD8+/vesicle+ event percentage.
Assay [18] deals with Integrin beta-1 (Homo sapiens) + Integrin alpha-4 (Homo sapiens) (UniProt P13612+P05556). Put plainly: alpha4beta1 integrin LIBS antibody binding reduction – U937 cells, HUTS-21 mAb, flow cytometry, validation set, VLA-4 allosteric modulator project, pilot screen (AID 2674;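 active = inhibition above 50%, about 3 SD of the validation set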;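 note: antibody binding induced by the VLA-4 ligand LDV present at three times its Kd; 0% = LDV ligand with antibody and no compound and 100% = antibody without LDV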). Particulars: HUTS-21 LIBS mAb binding, at 6.7 µM, stronger effect = higher value, binding induced by LDV ligand.
Assay [19] is described as follows: calorie-restriction mimetic ROS inhibitors, yeast – validation compound set, pilot screen (AID 2706;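 active = superoxide response below 65% of plate, a cut near 3 SD across the whole screen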;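 note: yeast exposed to compound for one week at 30 degrees C before staining; 100% = mean of all compound wells on the same plate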). Particulars: S. cerevisiae aging, superoxide DHE fluorescence; at 10 µM; stronger effect = lower value.
The target in assay [20] is Beta-adrenergic receptor kinase 1 (Homo sapiens) (UniProt P25098). Put plainly: GRK2 binders displacing RNA aptamer, biochemical, validation, human GRK2, bead flow cytometry (AID 488806;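 active = aptamer binding inhibition above 30%, about 3 SD of noise from non-fluorescent compounds; inactive = inhibition at or below 30%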). Particulars: bead-bound GRK2, FAM-aptamer displacement, at 10 µM, stronger effect = higher value.
In assay [21] the target is Beta-2 adrenergic receptor (Homo sapiens) (UniProt P07550). The assay is described as follows: agonist-induced loss of surface beta2AR – cell-based, FAP fluorogen, flow cytometry, validation set, pilot screen (AID 504459;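 active = percent response above 42, roughly 3 SD of non-fluorescent test compounds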;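 note: agonist-driven loss of surface beta2AR via internalization measured by FAP dye flow cytometry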). Particulars: Am2.2-beta2AR cells, at 10 µM, stronger effect = higher value.
Assay [22] concerns the target AP-2 complex subunit beta (Homo sapiens) (UniProt P63010). Put plainly: beta-arrestin/AP2 interaction blockers – biochemical, validation set, GST-AP2 beads, flow cytometry, pilot screen (AID 504541;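 active = inhibition above 54%, about 3 SD of non-fluorescent compounds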;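 note: AP2 carries R879A mutation and is captured from E. coli lysate; bead-bound FITC arrestin peptide fluorescence measuring arrestin peptide binding to AP2; 0% = DMSO wells and 100% = excess unlabeled arrestin peptide control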). To be noted: FITC arrestin peptide, at 10 µM, stronger effect = higher value, AP2 beta2 appendage fragment, R879A mutant.
Assay [23] is described as follows: cytosolic pH regulators acting via V-ATPase – S. cerevisiae, pHLuorin, HTS validation (AID 504600; in the data active = response above about 15%;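 note: plate controls were DMSO for no effect and reference compound for full effect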). To be noted: V-ATPase proton transport, at 10 µM, stronger effect = higher value.
For assay [24], the system named is anti-desmoglein-3 scFv antibody binding to human DSG3. Put plainly: blockers of pathogenic pemphigus antibody–desmoglein-3 binding – biochemical, validation compound set, bead-based, flow cytometry, pilot screen (AID 588368;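 active = binding below the plate cutoff, the plate median minus 3 SD, with a reading above zero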;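 note: signal is the median channel fluorescence of bead-bound GFP antibody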). Particulars: Protein G beads, DSG3-Fc, scFv-GFP binding, at 10 µM, stronger effect = lower value.
A short description of assay [25]: Nile Red efflux blockade in pump-expressing yeast – validation compound set, multiplex, phenotypic, pilot screen (AID 588506;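 active = efflux inhibition above 0.42, the validation set average plus 4 SD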;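 note: Nile Red retained in cells so higher fluorescence means more efflux inhibition; 0 = negative control wells and 1 = enniatin B 25 µM full block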). To be noted: S. cerevisiae pump-expressing triplex, Nile Red efflux flow cytometry; at 10 µM; stronger effect = higher value; the pumps come from Candida albicans.
Assay [26] addresses ATP-binding cassette sub-family B member 6 (Homo sapiens) (UniProt Q9NP58). Put plainly: blockers of ABCB6-driven porphyrin uptake – K562-ABCB6 cells, flow cytometry, validation set, pilot screen (AID 588550;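 active = inhibition above the screen-wide mean plus 3 SD, about 51%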;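 note: 0% = DMSO wells and 100% = benzethonium chloride 70 µM positive control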). To be noted: K562-ABCB6 porphyrin accumulation, 1 h, at 10 µM, stronger effect = higher value.
The nature of assay [27]: AML differentiation inducers, ER-HoxA9 marrow cells – cell-based, GFP/MAC1 double positive, flow cytometry, validation set, primary screen (AID 588685;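 active = differentiation response of at least 50%, scaled between solvent and reference control, from cells with both markers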;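 note: compound exposure lasts four days before antibody staining and flow analysis; 0% = DMSO wells and 100% = 5 µM fulvestrant positive control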). Particulars: stronger effect = higher value, normalized: vehicle 0, fulvestrant 100.
The mark [28] stands for this setting: measured here: daughter cell gate.
Setting [29] is: measured here: mother cell gate.
Setting [30] is: measured here: daughter cell gate response.
The mark [31] stands for this setting: measured here: mother cell gate response.

Records with an inconclusive call do not appear. For some of these results: Results with a measured potency or affinity are listed apart. Calls of active or inactive are those of the source. Unless noted, the rule behind the calls is not given here.

GTPase HRas (Homo sapiens), sequence (P01112 whole entry, looked up): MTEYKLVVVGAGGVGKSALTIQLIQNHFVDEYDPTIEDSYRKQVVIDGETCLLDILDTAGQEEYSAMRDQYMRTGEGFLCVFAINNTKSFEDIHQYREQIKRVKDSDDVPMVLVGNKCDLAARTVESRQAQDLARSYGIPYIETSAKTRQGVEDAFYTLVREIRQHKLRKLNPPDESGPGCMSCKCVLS
Cell division control protein 42 homolog (Homo sapiens), sequence (P60953 whole entry, looked up): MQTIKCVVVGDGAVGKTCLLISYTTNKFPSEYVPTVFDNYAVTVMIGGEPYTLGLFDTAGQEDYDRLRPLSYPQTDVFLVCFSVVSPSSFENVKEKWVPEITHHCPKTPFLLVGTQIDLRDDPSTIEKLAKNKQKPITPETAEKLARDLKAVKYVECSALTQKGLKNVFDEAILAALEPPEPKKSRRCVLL
Beta-adrenergic receptor kinase 1 (Homo sapiens), sequence (P25098 whole entry, looked up): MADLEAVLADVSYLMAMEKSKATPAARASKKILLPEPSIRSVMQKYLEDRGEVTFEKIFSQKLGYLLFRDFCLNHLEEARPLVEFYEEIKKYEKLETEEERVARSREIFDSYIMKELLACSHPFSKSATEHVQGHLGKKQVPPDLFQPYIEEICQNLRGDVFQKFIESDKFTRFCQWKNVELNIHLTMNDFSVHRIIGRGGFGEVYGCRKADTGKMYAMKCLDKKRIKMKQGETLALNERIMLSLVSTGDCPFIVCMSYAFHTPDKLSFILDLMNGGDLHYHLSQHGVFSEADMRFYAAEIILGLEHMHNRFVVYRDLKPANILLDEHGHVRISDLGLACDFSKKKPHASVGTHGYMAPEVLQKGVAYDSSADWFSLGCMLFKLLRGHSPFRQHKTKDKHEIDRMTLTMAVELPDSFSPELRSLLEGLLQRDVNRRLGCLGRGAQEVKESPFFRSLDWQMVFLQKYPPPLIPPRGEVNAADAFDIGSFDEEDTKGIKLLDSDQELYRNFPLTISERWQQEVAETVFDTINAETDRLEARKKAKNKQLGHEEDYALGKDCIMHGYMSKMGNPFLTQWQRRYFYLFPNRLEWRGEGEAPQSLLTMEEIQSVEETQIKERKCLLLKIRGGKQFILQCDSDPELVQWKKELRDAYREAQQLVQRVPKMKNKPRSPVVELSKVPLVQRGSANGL
AP-2 complex subunit beta (Homo sapiens), sequence (P63010 whole entry, looked up, the tested form may be a part, one chain of several): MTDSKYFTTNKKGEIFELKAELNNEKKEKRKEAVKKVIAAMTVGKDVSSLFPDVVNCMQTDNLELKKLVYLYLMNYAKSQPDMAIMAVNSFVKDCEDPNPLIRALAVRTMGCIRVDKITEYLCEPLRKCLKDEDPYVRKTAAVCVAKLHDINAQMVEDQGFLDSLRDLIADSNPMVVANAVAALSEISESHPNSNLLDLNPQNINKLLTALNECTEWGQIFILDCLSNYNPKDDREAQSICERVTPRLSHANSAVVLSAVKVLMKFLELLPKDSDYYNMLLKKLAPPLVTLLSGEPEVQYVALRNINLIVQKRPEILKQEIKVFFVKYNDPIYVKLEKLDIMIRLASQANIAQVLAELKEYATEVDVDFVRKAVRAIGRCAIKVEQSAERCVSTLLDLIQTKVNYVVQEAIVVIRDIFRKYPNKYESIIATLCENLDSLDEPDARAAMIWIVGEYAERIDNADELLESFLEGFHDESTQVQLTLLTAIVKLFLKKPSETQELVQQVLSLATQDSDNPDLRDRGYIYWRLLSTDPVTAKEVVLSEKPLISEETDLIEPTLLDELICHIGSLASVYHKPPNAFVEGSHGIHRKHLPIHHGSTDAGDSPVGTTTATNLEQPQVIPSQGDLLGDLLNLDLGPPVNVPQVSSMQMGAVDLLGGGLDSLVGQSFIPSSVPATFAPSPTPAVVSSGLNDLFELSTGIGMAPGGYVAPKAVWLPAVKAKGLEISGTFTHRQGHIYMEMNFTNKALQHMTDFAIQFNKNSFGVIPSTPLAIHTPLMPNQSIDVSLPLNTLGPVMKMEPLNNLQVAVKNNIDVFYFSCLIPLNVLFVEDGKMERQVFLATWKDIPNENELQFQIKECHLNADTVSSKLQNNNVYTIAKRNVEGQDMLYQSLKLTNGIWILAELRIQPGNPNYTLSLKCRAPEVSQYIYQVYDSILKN
Integrin beta-1 (Homo sapiens) + Integrin alpha-4 (Homo sapiens), sequence (P05556 whole entry, looked up): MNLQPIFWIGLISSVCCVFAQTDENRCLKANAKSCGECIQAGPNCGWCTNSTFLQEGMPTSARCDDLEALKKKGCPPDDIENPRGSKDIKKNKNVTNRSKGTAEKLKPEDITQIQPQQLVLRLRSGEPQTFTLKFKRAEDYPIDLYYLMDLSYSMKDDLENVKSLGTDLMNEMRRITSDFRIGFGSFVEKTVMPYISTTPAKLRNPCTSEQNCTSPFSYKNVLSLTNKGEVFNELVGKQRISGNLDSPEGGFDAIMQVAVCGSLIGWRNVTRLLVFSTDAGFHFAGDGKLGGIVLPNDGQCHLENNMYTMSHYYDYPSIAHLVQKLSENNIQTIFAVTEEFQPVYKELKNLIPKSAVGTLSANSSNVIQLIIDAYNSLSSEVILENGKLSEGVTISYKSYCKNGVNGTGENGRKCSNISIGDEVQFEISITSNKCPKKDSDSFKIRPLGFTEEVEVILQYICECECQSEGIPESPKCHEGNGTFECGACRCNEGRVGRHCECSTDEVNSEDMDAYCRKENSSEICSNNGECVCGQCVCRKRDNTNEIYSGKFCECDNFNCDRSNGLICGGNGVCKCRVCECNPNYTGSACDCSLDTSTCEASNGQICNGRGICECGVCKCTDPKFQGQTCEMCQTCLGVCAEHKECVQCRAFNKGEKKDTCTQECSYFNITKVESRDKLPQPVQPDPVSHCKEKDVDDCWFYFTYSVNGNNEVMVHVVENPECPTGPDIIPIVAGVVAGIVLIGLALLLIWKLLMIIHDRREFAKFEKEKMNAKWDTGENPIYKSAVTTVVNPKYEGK
Integrin beta-1 (Homo sapiens) + Integrin alpha-4 (Homo sapiens), sequence (P13612 whole entry, looked up): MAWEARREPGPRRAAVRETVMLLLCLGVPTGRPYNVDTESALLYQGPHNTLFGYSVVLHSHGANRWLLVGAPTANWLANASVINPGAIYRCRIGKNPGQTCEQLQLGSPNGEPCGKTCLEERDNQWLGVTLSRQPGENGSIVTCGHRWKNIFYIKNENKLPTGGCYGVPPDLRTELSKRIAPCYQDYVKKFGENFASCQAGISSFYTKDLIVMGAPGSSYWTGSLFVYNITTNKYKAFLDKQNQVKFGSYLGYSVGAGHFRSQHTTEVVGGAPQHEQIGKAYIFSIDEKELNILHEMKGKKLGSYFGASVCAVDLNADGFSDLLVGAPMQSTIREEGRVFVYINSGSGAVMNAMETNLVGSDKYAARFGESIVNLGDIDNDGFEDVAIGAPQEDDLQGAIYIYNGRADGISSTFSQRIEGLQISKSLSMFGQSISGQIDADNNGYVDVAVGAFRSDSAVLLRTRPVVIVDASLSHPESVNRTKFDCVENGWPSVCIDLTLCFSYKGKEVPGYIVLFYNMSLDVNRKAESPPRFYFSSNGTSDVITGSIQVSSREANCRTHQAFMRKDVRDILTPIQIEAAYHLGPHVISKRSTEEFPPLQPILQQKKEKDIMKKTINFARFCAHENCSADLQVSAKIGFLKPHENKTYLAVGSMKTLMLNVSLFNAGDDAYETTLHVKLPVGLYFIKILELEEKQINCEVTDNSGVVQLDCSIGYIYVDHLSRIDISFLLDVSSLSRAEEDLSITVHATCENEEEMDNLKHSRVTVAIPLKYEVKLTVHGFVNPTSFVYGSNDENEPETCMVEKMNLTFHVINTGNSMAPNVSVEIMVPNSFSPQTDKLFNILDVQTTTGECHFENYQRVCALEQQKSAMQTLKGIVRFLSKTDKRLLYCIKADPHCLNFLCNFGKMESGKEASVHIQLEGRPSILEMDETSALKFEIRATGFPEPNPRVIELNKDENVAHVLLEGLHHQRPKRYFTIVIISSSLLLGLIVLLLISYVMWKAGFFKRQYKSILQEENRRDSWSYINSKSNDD
ATP-binding cassette sub-family B member 6 (Homo sapiens), sequence (Q9NP58 whole entry, looked up): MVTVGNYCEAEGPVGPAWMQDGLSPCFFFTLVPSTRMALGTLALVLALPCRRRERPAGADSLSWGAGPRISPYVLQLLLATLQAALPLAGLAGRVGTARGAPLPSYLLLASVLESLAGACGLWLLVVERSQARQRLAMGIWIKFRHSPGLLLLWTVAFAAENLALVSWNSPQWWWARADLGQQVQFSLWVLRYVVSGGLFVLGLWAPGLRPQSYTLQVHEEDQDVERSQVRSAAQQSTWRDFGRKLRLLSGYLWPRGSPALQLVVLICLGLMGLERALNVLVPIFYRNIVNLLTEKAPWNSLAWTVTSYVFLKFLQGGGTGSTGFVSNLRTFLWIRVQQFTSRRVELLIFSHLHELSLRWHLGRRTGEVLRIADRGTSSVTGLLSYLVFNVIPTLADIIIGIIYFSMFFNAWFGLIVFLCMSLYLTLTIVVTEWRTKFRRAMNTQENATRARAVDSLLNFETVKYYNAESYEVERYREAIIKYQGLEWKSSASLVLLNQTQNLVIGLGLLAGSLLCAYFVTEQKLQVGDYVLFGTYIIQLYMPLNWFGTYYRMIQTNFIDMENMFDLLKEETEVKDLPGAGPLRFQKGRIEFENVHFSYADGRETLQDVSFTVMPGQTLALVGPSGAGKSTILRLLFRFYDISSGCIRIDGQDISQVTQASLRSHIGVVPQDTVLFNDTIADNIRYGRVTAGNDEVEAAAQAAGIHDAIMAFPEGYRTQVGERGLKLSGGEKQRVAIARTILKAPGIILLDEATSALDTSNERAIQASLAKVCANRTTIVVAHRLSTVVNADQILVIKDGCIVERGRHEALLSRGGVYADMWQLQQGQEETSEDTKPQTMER

In the case of `COCCN1C(=O)/C(=C/c2ccc(N3CCCC3)cc2C)SC1=S`, the compound was classed as inactive in assay [1], in assay [4] and in assay [6]. In [2], this compound showed a fluorescence, percent of control (lower = inhibition) of 77.8%. In addition, the GTP binding, percent of control in assay [3] turned out to be 104%. Besides, the GTP binding signal, raw median fluorescence (lower = inhibition) (MCF (arbitrary fluorescence units)) in [5] amounted to 224. Further, the GFP response vs DMSO in assay [7] was 99.6% (inactive); in [7] (setting [28]), 99.1%; in assay [7] (setting [29]), 100%; in assay [9] it was 143% (inactive). Also, the GFP response relative to DMSO in assay [8] is 117% (inactive); in assay [8] (setting [30]), 117%; in assay [8] (setting [31]), 116%. Further, the GFP response, % of DMSO in assay [10] was 101% (inactive); in assay [11], 112% (inactive); in assay [11] (setting [28]) it was 112%; in assay [11] (setting [29]) it was 112%.

For the compound `COc1cc(SC#N)ccc1N=Cc1c(C)[nH]n(-c2ccc(C)c(C)c2)c1=O`, the call in assay [1], in assay [4] and in [6] was inactive. This compound also registered a fluorescence, percent of control (lower = inhibition) in assay [2] of 44.7%. This compound also registered a GTP binding, percent of control in assay [3] of 83%.

By inhibition is commonly meant the drop in the measured response relative to a control, in per cent. Regarding `COc1cc2c(cc1OC)-c1cc(NC3CCCCCC3)nc(=O)n1CC2`, the call in [1], in [4] and in assay [6] was inactive. In [2], this compound registered a fluorescence, percent of control (lower = inhibition) of 34.3%. The GTP binding, percent of control in assay [3] was found to be 69.8%. In [5], this compound returned a GTP binding signal, raw median fluorescence (lower = inhibition) (MCF (arbitrary fluorescence units)) of 145. The percent of DMSO control GFP in [12] is 100% (inactive). The values for the GFP response vs DMSO in assay [13] and in assay [15] were 100% (inactive) and 94.7% (inactive), respectively. Further, the percent response of DMSO control in assay [14] is 109% (inactive). In addition, the GFP response, % of DMSO in assay [16] was 95.9% (inactive). The compound also registered a double positive events in assay [17] of 62.4%. In addition, in assay [17], the vesicle binding response is 601% (inactive). The inhibition in assay [18] is -22.2% (inactive); in [22] it was 17% (inactive); in [26], -6% (inactive). Also, in [19], the superoxide response (% of plate) is 98.3% (inactive). The aptamer binding inhibition in [20] is 0% (inactive). The response in [21] is -1.14% (inactive); in assay [23], -1.05% (inactive). Further, the binding (% of control) in assay [24] was 107% (inactive). Also, the efflux inhibition (fraction of control) in assay [25] is 0.21 (inactive). Besides, in assay [27], the differentiation response was 7.09% (inactive).

With `N=c1c(C(=O)NCc2ccco2)cc2c(=O)n3ccccc3nc2n1CCc1ccccc1`, the call in assay [1], in [4] and in assay [6] was inactive. For the same compound, in [2], the fluorescence, percent of control (lower = inhibition) worked out at 28.7%. In [3], this compound displayed a GTP binding, percent of control of 40.3%. In assay [5], the GTP binding signal, raw median fluorescence (lower = inhibition) (MCF (arbitrary fluorescence units)) was 96.5. Further, the GFP response vs DMSO in [7] was 96.8% (inactive); in assay [7] (setting [28]), 96.4%; in assay [7] (setting [29]) it was 95.8%; in assay [9], 100% (inactive). Moreover, the GFP response relative to DMSO in assay [8] is 99.2% (inactive); in [8] (setting [30]), 99.2%; in [8] (setting [31]), 90.8%. Further, the GFP response, % of DMSO in assay [10] is 97% (inactive); in [11] it was 96.9% (inactive); in assay [11] (setting [28]) it was 95.4%; in assay [11] (setting [29]) it was 91.4%.

`CCOc1nnc(C)c2c(C)n(-c3cccc(OC)c3)nc12`: the result in [1], in [4] and in assay [6] was inactive. This compound also had a fluorescence, percent of control (lower = inhibition) in [2] of 55.9%. This compound also showed a GTP binding, percent of control in assay [3] of 67.2%. The same compound displayed a GTP binding signal, raw median fluorescence (lower = inhibition) (MCF (arbitrary fluorescence units)) in assay [5] of 194. Moreover, the GFP response vs DMSO in [7] is 104% (inactive); in [7] (setting [28]), 102%; in assay [7] (setting [29]) it was 106%; in assay [9] it was 102% (inactive). The results for the GFP response relative to DMSO in assay [8], in [8] (setting [30]) and in assay [8] (setting [31]) were 98.7% (inactive), 98.7% and 100%, respectively. For the same compound, the GFP response, % of DMSO in assay [10] was 99.8% (inactive); in assay [11], 108% (inactive); in [11] (setting [28]), 105%; in [11] (setting [29]), 109%.

Take `O=C(O)c1ccc(/C=N/NC(=O)c2cc(-c3ccc4c5c(cccc35)CC4)n[nH]2)cc1`: the outcome in assay [1], in assay [4] and in assay [6] was inactive. For the same compound, in [2], the fluorescence, percent of control (lower = inhibition) came out at 28.2%. In [3], this compound registered a GTP binding, percent of control of 71.2%. In [5], the GTP binding signal, raw median fluorescence (lower = inhibition) (MCF (arbitrary fluorescence units)) is 151.
